Data reported in PubChem BioAssay AID1159580 (chemical genetic matrix, 2015).
Out of some 5,500 compounds screened, about 2,000 (36%) were called active. Another 18% or so got no clear call; they are omitted. No stated cut-off is given here; in the data, active means normalized growth mostly below about 0.91 (no sharp cut-off); inconclusive means no clear call, values can overlap the other calls; inactive means mostly above about 0.92. The list shows a part of the results.

Assay: chemical genetic growth profiling, strain panel (AID 1159580);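 further: tested at 20 µM; growth read once vehicle control cultures reached saturation at 30 °C; 1 = growth at the plate median or of vehicle wells; lower values mean less growth of the strain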
Details: growth OD

Measured: normalized growth

CC(=O)Oc1cc(OC(C)=O)c2c(=O)c(-c3ccccc3)coc2c1
inactive: S. cerevisiae deletion strains, locus YAL013W, strain DEP1, hits give low values 0.995 | S. cerevisiae deletion strains, locus YBR021W, strain FUR4, hits give low values 0.978 | S. cerevisiae deletion strains, locus YBR229C, strain ROT2, hits give low values 1 | S. cerevisiae deletion strains, locus YCL029C, strain bik1, hits give low values 1 | S. cerevisiae deletion strains, locus YDL035C, strain GPR1, hits give low values 0.997 | S. cerevisiae deletion strains, locus YDL074C, strain BRE1, hits give low values 0.989 | S. cerevisiae deletion strains, locus YDL101C, strain DUN1, hits give low values 1.01 | S. cerevisiae deletion strains, locus YDL134C, strain PPH21, hits give low values 1.01 | S. cerevisiae deletion strains, locus YDL185W, strain tfp1, hits give low values 0.998 | S. cerevisiae deletion strains, locus YDL192W, strain arf1, hits give low values 0.993 | S. cerevisiae deletion strains, locus YDR101C, strain arx1, hits give low values 0.982 | S. cerevisiae deletion strains, locus YDR150W, strain NUM1, hits give low values 1.02 | S. cerevisiae deletion strains, locus YDR162C, strain NBP2, hits give low values 1.01 | S. cerevisiae deletion strains, locus YDR318W, strain mcm21, hits give low values 0.982 | S. cerevisiae deletion strains, locus YDR388W, hits give low values 1 | S. cerevisiae deletion strains, locus YDR502C, strain sam2, hits give low values 0.978 | S. cerevisiae deletion strains, locus YEL061C, strain CIN8, hits give low values 1.01 | S. cerevisiae deletion strains, locus YER110C, hits give low values 0.992 | S. cerevisiae deletion strains, locus YER155C, strain BEM2, hits give low values 1.01 | S. cerevisiae deletion strains, locus YER167W, strain BCK2, hits give low values 1.02 | S. cerevisiae deletion strains, locus YGL078C, strain dbp3, hits give low values 0.991 | S. cerevisiae deletion strains, locus YGL086W, strain mad1, hits give low values 1 | S. cerevisiae deletion strains, locus YGL248W, strain PDE1, hits give low values 1.01 | S. cerevisiae deletion strains, locus YGR078C, strain PAC10, hits give low values 1 | S. cerevisiae deletion strains, locus YGR135W, strain pre9, hits give low values 0.985 | S. cerevisiae deletion strains, locus YGR229C, strain SMI1, hits give low values 1.02 | S. cerevisiae deletion strains, locus YGR252W, strain gcn5, hits give low values 0.888 | S. cerevisiae deletion strains, locus YHR030C, strain SLT2, hits give low values 1.01 | S. cerevisiae deletion strains, locus YHR079C, strain IRE1 (second series), hits give low values 0.98 | S. cerevisiae deletion strains, locus YHR094C, strain hxt1, hits give low values 0.988 | S. cerevisiae deletion strains, locus YHR129C, strain ARP1, hits give low values 1 | S. cerevisiae deletion strains, locus YHR200W, strain rpn10, hits give low values 1 | S. cerevisiae deletion strains, locus YIL066C, strain RNR3, hits give low values 1.02 | S. cerevisiae deletion strains, locus YIL073C, strain SPO22, hits give low values 1 | S. cerevisiae deletion strains, locus YIL125W, strain kgd1, hits give low values 0.992 | S. cerevisiae deletion strains, locus YIR030C, strain dcg1, hits give low values 1 | S. cerevisiae deletion strains, locus YJL095W, strain BCK1, hits give low values 1.01 | S. cerevisiae deletion strains, locus YJL134W, strain LCB3, hits give low values 1.01 | S. cerevisiae deletion strains, locus YJL168C, strain set2, hits give low values 1 | S. cerevisiae deletion strains, locus YJL187C, strain SWE1 (second series), hits give low values 1 | S. cerevisiae deletion strains, locus YJR043C, strain POL32, hits give low values 0.987 | S. cerevisiae deletion strains, locus YJR075W, strain HOC1, hits give low values 1.02 | S. cerevisiae deletion strains, locus YKL009W, strain mrt4, hits give low values 1.02 | S. cerevisiae deletion strains, locus YKL068W, hits give low values 0.993 | S. cerevisiae deletion strains, locus YKL085W, strain MDH1 (second series), hits give low values 0.982 | S. cerevisiae deletion strains, locus YKL085W, strain MDH1, hits give low values 0.982 | S. cerevisiae deletion strains, locus YKL190W, strain CNB1, hits give low values 1.03 | S. cerevisiae deletion strains, locus YKR001C, strain vps1, hits give low values 0.944 | S. cerevisiae deletion strains, locus YLR039C, strain RIC1, hits give low values 0.901 | S. cerevisiae deletion strains, locus YLR058C, strain SHM2, hits give low values 1.01 | S. cerevisiae deletion strains, locus YLR102C, strain apc9, hits give low values 1 | S. cerevisiae deletion strains, locus YLR262C, strain YPT6, hits give low values 0.913 | S. cerevisiae deletion strains, locus YLR268W, strain sec22, hits give low values 0.983 | S. cerevisiae deletion strains, locus YLR330W, strain CHS5, hits give low values 1.01 | S. cerevisiae deletion strains, locus YLR342W, strain FKS1 (second series), hits give low values 0.966 | S. cerevisiae deletion strains, locus YLR371W, strain rom2, hits give low values 1 | S. cerevisiae deletion strains, locus YLR418C, strain cdc73, hits give low values 0.891 | S. cerevisiae deletion strains, locus YML016C, strain PPZ1, hits give low values 1.02 | S. cerevisiae deletion strains, locus YML032C, strain rad52, hits give low values 1 | S. cerevisiae deletion strains, locus YML124C, strain tub3, hits give low values 0.995 | S. cerevisiae deletion strains, locus YMR078C, strain ctf18, hits give low values 1 | S. cerevisiae deletion strains, locus YMR223W, strain ubp8, hits give low values 0.992 | S. cerevisiae deletion strains, locus YMR263W, strain SAP30, hits give low values 1 | S. cerevisiae deletion strains, locus YMR307W, strain GAS1, hits give low values 0.858 | S. cerevisiae deletion strains, locus YNL067W, strain RPL9B, hits give low values 1 | S. cerevisiae deletion strains, locus YNL128W, strain TEP1, hits give low values 1.03 | S. cerevisiae deletion strains, locus YNL153C, strain GIM3, hits give low values 1.02 | S. cerevisiae deletion strains, locus YNL233W, strain BNI4, hits give low values 1.02 | S. cerevisiae deletion strains, locus YNL250W, strain rad50, hits give low values 0.974 | S. cerevisiae deletion strains, locus YNL271C, strain bni1, hits give low values 0.991 | S. cerevisiae deletion strains, locus YNL298W, strain CLA4, hits give low values 0.999 | S. cerevisiae deletion strains, locus YNL307C, strain MCK1, hits give low values 0.932 | S. cerevisiae deletion strains, locus YNL322C, strain KRE1, hits give low values 1.01 | S. cerevisiae deletion strains, locus YNR052C, strain pop2, hits give low values 0.989 | S. cerevisiae deletion strains, locus YOL006C, strain TOP1, hits give low values 0.991 | S. cerevisiae deletion strains, locus YOL012C, strain htz1 0.735 | S. cerevisiae deletion strains, locus YOL147C, strain pex11, hits give low values 0.994 | S. cerevisiae deletion strains, locus YOR061W, strain CKA2, hits give low values 1.02 | S. cerevisiae deletion strains, locus YOR069W, strain VPS5, hits give low values 1.01 | S. cerevisiae deletion strains, locus YOR136W, strain idh2, hits give low values 0.997 | S. cerevisiae deletion strains, locus YOR144C, strain elg1, hits give low values 1 | S. cerevisiae deletion strains, locus YOR184W, strain ser1, hits give low values 0.986 | S. cerevisiae deletion strains, locus YOR316C, strain cot1, hits give low values 1 | S. cerevisiae deletion strains, locus YPL055C, strain LGE1, hits give low values 0.991 | S. cerevisiae deletion strains, locus YPL241C, strain CIN2, hits give low values 1.01 | S. cerevisiae deletion strains, locus YPR119W, strain clb2, hits give low values 0.999 | S. cerevisiae deletion strains, locus YPR141C, strain kar3, hits give low values 0.979 | S. cerevisiae deletion strains, locus YPR163C, strain tif3, hits give low values 0.994 | S. cerevisiae deletion strains, locus YPR167C, strain met16, hits give low values 0.996 | S. cerevisiae deletion strains, strain wtn01, hits give low values 0.984 | S. cerevisiae strains, strain wild type, hits give low values 1.01
